Data on one sequence can be found in PMC7862700, “An all-to-all approach to the identification of sequence-specific readers for epigenetic DNA modifications on cytosine”.

Common to all, as to assay: DAPPL (digital affinity profiling via proximity ligation, sequencing); 10 mM Tris-HCl pH 7.5, 50 mM NaCl, 1 mM DTT, 4% glycerol, room temperature, 30 min; GST-TFs on glutathione beads, 16-mer random dsDNA library, 0.1% formaldehyde crosslink after washing; high values mean tight binding
For assay [1], the target named is T1, FEV (Homo sapiens, UniProt Q99581 1-238).
T1 sequence: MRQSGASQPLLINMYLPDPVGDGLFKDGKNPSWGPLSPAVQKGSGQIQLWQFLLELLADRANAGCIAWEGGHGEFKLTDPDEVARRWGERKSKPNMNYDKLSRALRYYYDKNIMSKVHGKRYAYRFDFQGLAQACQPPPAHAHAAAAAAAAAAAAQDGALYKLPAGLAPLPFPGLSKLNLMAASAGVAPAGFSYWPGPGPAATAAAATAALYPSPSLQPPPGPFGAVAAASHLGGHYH
The note with it: protein: recombinant; tags: N-terminal GST; dsDNA, one strand shown. Summed up:
(§1)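 Human transcription factors were made in yeast as GST fusions, captured on glutathione beads and barcoded with DNA. With a tag-only sample included, the pool was incubated with 200 nmole of a random double-stranded 16-mer DNA library in Tris/NaCl/DTT/glycerol buffer at room temperature for 30 min, then crosslinked with 0.1% formaldehyde after washing, ligated by proximity, amplified and sequenced. For binding signal, each hexamer's read frequency for a factor is divided by its frequency for the tag-only sample.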

In assay [2] the target is ETV5 (Homo sapiens, UniProt P41161 1-510). The note with it: protein: recombinant; tags: N-terminal GST; dsDNA, one strand shown. Summed up:
as §1

In assay [3] the target is HSF1 (Homo sapiens, UniProt Q00613 1-529). The note with it: protein: recombinant; tags: N-terminal GST; chain copies: 3; dsDNA, one strand shown. Put shortly: as §1
HSF1, sequence (Q00613 whole entry): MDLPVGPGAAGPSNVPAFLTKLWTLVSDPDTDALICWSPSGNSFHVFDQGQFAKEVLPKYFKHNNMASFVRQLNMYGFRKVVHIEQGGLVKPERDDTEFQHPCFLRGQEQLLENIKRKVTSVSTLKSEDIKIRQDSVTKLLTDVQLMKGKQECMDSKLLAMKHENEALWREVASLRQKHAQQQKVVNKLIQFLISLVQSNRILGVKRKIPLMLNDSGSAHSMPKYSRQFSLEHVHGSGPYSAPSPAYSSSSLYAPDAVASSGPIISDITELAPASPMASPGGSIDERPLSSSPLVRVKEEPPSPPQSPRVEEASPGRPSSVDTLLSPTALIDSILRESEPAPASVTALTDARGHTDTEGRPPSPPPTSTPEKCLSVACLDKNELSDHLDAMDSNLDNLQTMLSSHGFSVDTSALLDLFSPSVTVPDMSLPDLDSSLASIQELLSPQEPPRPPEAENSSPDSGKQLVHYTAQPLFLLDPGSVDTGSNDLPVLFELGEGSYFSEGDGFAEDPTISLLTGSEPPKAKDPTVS
Assay [4] deals with T2, SPIC (Homo sapiens, UniProt Q8N5J4 1-248).
T2 sequence: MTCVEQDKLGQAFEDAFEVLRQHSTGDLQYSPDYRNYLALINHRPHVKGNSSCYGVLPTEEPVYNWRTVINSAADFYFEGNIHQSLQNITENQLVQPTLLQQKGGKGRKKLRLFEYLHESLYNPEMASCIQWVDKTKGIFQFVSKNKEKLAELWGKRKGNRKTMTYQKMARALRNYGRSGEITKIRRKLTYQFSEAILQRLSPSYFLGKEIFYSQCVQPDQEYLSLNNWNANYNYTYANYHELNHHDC
Conditions: protein: recombinant; tags: N-terminal GST; dsDNA, one strand shown. Put shortly:
as §1

Assay [5] has as its target ELF4 (Homo sapiens, UniProt Q99607 1-663). Conditions: protein: recombinant; tags: N-terminal GST; dsDNA, one strand shown. Put shortly: as §1
For assay [6], the target named is T3, ELK4 (Homo sapiens, UniProt P28324-2 1-405).
T3 sequence: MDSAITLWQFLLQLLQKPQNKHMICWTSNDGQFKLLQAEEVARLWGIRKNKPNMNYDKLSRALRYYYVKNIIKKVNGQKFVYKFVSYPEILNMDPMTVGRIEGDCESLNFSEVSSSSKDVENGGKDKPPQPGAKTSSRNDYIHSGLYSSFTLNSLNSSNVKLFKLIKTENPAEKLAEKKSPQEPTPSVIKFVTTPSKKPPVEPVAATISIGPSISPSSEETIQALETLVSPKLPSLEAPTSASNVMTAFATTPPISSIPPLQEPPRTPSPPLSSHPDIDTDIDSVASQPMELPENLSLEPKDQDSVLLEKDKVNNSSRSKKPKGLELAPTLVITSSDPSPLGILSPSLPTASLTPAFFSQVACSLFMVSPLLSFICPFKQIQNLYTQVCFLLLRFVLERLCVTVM
The note with it: protein: recombinant; tags: N-terminal GST; dsDNA, one strand shown. Summed up:
as §1

Assay [7] deals with T4, ETV2 (Homo sapiens, UniProt O00321 1-342).
T4 sequence: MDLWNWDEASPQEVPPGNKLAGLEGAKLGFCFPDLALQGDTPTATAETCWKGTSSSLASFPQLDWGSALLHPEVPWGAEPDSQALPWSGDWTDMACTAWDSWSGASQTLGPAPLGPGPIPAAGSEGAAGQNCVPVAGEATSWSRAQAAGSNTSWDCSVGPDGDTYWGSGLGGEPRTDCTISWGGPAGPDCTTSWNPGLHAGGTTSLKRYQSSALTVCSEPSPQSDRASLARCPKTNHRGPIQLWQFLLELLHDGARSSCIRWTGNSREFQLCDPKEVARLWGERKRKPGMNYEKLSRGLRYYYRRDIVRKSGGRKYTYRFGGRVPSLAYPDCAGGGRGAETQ
Conditions: protein: recombinant; tags: N-terminal GST; dsDNA, one strand shown. Summed up:
as §1

In assay [8] the target is T5, ELF3 (Homo sapiens, UniProt P78545 1-371).
T5 sequence: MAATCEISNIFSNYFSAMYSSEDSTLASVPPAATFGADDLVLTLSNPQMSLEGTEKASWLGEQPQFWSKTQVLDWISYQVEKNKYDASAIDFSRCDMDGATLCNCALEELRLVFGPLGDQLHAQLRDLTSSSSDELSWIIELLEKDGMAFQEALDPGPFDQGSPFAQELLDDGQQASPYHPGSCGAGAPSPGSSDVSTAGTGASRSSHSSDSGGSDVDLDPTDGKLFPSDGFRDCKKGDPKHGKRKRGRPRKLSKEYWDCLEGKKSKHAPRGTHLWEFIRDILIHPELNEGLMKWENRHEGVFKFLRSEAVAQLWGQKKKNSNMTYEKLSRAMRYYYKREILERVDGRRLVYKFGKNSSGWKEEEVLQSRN
Conditions: protein: recombinant; tags: N-terminal GST; dsDNA, one strand shown. Summed up:
as §1

Assay [9] addresses CRX (Homo sapiens, UniProt O43186 1-299). The note with it: protein: recombinant; tags: N-terminal GST; dsDNA, one strand shown. Summed up:
as §1

In assay [10] the target is ETV1 (Homo sapiens, UniProt P50549 1-477). The note with it: protein: recombinant; tags: N-terminal GST; dsDNA, one strand shown. Put shortly:
as §1

Assay [11] addresses T6, ERF (Homo sapiens, UniProt P50548 1-548).
T6 sequence: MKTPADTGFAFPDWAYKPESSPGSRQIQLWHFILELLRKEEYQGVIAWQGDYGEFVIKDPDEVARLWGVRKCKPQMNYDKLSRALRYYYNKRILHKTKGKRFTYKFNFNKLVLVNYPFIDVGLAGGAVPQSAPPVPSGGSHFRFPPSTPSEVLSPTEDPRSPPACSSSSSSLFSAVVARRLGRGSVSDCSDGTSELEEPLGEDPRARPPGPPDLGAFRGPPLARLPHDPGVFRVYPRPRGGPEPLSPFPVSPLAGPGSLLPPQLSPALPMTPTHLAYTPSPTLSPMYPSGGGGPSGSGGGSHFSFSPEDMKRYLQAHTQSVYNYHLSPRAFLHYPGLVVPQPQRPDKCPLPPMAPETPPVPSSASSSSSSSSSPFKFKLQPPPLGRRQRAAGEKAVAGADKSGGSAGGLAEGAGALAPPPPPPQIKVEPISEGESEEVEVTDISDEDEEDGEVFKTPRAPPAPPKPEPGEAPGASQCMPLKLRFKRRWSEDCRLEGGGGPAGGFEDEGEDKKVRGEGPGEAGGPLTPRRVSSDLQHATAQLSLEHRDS
Conditions: protein: recombinant; tags: N-terminal GST; dsDNA, one strand shown. Put shortly: as §1

The target of assay [12] is T7, ETV3L (Homo sapiens, UniProt Q6ZN32 1-361).
T7 sequence: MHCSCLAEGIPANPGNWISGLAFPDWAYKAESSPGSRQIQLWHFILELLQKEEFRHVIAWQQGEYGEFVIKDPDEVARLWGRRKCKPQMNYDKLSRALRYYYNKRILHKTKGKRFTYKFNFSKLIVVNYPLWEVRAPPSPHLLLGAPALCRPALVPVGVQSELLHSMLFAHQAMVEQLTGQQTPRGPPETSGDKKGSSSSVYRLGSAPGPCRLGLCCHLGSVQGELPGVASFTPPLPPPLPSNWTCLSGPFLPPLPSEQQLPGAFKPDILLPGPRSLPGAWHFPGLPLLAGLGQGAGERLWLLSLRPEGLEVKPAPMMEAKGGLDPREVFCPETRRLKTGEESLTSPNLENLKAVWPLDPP
Conditions: protein: recombinant; tags: N-terminal GST; dsDNA, one strand shown. Put shortly: as §1

The target of assay [13] is T8, ETS2 (Homo sapiens, UniProt P15036 1-469).
T8 sequence: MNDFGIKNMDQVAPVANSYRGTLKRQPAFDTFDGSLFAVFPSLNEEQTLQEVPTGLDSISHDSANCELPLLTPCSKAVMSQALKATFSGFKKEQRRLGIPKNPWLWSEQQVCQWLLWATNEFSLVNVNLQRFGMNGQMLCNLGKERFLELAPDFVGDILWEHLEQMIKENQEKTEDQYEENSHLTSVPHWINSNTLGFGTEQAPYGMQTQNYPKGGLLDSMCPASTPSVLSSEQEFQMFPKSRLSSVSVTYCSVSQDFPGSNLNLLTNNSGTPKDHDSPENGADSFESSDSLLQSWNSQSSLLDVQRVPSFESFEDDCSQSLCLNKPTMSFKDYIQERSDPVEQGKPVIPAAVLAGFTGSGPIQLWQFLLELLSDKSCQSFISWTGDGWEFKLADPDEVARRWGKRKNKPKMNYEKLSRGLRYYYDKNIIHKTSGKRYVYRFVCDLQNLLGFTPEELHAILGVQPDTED
Conditions: protein: recombinant; tags: N-terminal GST; dsDNA, one strand shown. Summed up:
as §1

The target of assay [14] is T9, SPDEF (Homo sapiens, UniProt O95238 1-335).
T9 sequence: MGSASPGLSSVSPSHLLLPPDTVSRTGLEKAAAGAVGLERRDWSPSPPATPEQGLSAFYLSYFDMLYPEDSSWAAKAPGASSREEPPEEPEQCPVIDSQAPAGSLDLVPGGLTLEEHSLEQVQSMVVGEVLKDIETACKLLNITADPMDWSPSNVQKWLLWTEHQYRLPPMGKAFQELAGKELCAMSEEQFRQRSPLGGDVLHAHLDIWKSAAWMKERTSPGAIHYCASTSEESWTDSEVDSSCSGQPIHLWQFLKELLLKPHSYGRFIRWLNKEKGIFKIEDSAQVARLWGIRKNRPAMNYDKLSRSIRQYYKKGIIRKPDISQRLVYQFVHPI
Conditions: protein: recombinant; tags: N-terminal GST; dsDNA, one strand shown. Put shortly: as §1

The target of assay [15] is T10, ETV7 (Homo sapiens, UniProt Q9Y603 1-341).
T10 sequence: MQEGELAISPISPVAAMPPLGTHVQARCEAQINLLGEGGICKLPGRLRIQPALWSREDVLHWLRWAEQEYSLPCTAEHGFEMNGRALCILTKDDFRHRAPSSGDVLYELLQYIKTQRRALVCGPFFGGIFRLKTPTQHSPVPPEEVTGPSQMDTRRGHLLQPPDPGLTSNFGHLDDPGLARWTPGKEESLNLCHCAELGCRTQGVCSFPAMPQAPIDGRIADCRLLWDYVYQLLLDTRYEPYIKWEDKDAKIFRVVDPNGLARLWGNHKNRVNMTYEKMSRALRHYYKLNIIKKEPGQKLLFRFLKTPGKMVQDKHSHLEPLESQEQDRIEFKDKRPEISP
The note with it: protein: recombinant; tags: N-terminal GST; dsDNA, one strand shown. Summed up:
as §1

The target in assay [16] is T11, ELF5 (Homo sapiens, UniProt Q9UKW6-2 1-255).
T11 sequence: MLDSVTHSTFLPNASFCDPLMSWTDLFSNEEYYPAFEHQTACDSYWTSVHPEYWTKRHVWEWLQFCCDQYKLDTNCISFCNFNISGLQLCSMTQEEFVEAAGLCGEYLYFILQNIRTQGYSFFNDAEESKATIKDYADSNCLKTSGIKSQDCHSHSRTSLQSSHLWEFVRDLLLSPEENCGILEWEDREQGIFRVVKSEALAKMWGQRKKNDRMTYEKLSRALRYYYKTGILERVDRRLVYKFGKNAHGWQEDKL
Conditions: protein: recombinant; tags: N-terminal GST; dsDNA, one strand shown. Put shortly:
as §1

The target in assay [17] is T12, ETV3 (Homo sapiens, UniProt P41162-2 1-143).
T12 sequence: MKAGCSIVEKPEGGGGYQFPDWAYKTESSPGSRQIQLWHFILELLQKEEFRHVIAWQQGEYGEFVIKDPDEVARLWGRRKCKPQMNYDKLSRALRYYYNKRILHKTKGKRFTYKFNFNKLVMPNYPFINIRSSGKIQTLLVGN
The note with it: protein: recombinant; tags: N-terminal GST; dsDNA, one strand shown. Summed up:
as §1

The target in assay [18] is ETV6 (Homo sapiens, UniProt P41212 1-452). The note with it: protein: recombinant; tags: N-terminal GST; dsDNA, one strand shown. Summed up:
as §1

ETV6, sequence (P41212 whole entry): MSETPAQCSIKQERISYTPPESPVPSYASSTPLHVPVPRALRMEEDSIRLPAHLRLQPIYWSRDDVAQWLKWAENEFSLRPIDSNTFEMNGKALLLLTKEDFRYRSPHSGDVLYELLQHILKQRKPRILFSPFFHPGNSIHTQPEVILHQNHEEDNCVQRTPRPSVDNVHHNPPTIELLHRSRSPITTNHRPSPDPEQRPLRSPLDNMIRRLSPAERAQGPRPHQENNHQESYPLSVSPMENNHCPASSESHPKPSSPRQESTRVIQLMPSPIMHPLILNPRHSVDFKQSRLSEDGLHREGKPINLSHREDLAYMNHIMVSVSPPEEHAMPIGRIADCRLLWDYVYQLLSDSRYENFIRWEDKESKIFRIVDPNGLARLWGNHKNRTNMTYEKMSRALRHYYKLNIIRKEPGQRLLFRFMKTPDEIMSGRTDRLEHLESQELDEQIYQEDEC
ELF4, sequence (Q99607 whole entry): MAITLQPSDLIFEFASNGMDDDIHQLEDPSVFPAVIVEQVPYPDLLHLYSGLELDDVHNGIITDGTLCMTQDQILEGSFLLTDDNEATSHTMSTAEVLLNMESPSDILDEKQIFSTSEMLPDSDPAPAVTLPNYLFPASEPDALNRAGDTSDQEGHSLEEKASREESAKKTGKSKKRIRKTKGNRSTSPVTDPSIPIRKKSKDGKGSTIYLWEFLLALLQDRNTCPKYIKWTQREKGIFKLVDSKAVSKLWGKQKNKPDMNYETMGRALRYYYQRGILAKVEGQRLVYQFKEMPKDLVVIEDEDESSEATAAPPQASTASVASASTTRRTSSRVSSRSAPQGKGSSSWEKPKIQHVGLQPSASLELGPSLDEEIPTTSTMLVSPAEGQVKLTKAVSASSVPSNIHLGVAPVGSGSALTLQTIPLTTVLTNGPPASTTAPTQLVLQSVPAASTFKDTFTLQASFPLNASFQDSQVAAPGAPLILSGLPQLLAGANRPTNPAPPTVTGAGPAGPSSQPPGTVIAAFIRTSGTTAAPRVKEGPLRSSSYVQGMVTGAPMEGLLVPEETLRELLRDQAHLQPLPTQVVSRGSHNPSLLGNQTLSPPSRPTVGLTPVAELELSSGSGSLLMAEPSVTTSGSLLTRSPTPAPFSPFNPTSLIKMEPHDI
CRX, sequence (O43186 whole entry): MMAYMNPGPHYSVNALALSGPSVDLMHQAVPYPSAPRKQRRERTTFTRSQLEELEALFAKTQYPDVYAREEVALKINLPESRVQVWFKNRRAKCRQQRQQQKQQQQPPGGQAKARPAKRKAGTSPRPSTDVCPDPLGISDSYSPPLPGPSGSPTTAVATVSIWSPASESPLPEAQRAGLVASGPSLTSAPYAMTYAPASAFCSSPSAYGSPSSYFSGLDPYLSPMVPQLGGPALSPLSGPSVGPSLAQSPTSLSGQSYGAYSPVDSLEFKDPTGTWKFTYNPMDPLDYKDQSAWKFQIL
ETV1, sequence (P50549 whole entry): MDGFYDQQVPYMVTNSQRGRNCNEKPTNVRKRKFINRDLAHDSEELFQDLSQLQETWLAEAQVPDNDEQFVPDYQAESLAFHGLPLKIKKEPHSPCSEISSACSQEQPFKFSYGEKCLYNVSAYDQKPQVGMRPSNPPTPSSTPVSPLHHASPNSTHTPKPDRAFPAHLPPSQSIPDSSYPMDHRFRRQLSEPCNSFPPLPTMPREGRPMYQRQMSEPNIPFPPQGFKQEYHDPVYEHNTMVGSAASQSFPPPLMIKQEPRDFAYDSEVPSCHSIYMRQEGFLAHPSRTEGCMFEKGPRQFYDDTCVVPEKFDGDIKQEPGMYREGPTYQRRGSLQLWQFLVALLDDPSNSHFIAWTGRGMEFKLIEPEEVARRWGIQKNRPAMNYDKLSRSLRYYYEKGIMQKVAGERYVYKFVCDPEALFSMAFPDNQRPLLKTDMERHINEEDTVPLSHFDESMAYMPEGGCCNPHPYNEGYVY
ETV5, sequence (P41161 whole entry): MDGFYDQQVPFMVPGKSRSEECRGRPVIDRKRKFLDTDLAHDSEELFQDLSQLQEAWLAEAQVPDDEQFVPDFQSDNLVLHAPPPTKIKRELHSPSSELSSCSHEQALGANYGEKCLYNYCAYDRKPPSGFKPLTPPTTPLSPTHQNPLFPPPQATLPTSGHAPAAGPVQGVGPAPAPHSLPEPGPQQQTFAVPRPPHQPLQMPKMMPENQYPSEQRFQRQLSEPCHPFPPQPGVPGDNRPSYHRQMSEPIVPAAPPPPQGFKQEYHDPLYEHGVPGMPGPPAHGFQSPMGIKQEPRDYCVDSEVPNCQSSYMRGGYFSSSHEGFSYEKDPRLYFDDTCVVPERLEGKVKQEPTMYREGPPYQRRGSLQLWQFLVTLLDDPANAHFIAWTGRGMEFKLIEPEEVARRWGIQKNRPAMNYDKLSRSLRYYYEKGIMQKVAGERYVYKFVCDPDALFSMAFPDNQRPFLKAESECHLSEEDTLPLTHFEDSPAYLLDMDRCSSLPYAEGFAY

For the sequence TCCGAA, the binding signal is 1.24 fold enrichment (6-mer frequency, TF over GST control) in assay [1]; 1.31 fold enrichment (6-mer frequency, TF over GST control) in [2]; 1.48 fold enrichment (6-mer frequency, TF over GST control) in assay [3]; 1.43 fold enrichment (6-mer frequency, TF over GST control) in assay [4]; 1.21 fold enrichment (6-mer frequency, TF over GST control) in assay [5]; 1.23 fold enrichment (6-mer frequency, TF over GST control) in assay [6]. The binding signal is 1.46 fold enrichment (6-mer frequency, TF over GST control) in [7]; 1.1 fold enrichment (6-mer frequency, TF over GST control) in assay [8]; 1.28 fold enrichment (6-mer frequency, TF over GST control) in [9]; 1.19 fold enrichment (6-mer frequency, TF over GST control) in [10]; 1.36 fold enrichment (6-mer frequency, TF over GST control) in [11]; 1.32 fold enrichment (6-mer frequency, TF over GST control) in assay [12]. For the same sequence, the binding signal in assay [13] was 1.23 fold enrichment (6-mer frequency, TF over GST control); in assay [14] it was 1.29 fold enrichment (6-mer frequency, TF over GST control); in assay [15], 1.25 fold enrichment (6-mer frequency, TF over GST control); in assay [16], 1.25 fold enrichment (6-mer frequency, TF over GST control); in assay [17], 1.15 fold enrichment (6-mer frequency, TF over GST control); in assay [18], 1.37 fold enrichment (6-mer frequency, TF over GST control).
